# Records with an inconclusive call do not appear. This is one part of the list. Activity calls are given as the source filed them. Unless noted, how the calls were made is not given here.
# How the values were obtained:
# [1] = target: DNA polymerase kappa (Homo sapiens) (UniProt Q9UBT6); assay: qHTS for Inhibitors of Polymerase Kappa: Confirmatory Assay for Cherry-picked Compounds (AID 720501; active means well fitted curve in the direction sought with a large enough effect; an effect the other way counts as inactive or inconclusive; further: potency means the concentration at half of the fitted maximal effect); details: purified Pol-kappa, fluorescent strand-displacement substrate
# In short: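 10 nM human Pol-kappa was preincubated with compound 15 min at room temperature, then 50 nM (final) primer/template substrate with TAMRA-labeled reporter strand and BHQ-2-labeled template added. Fluorescence (Ex 525, Em 598 nm) read at 0 and 10 min.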
# [2] = qHTS profiling for inhibitors of Plasmodium falciparum (3D7) proliferation (AID 743322);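 further: infected erythrocytes exposed to compound for 72 h before lysis; 100% = DMSO vehicle wells and 0% = 0.29 µM artemisinin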; details: P. falciparum 3D7 proliferation; at 28.7 µM (top of the series)
# In short: (§1)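 Erythrocytes infected with P. falciparum (0.3% parasitemia, 2.5% hematocrit) incubated with compounds 72 h at 37 C, 5% CO2. Lysis with saponin/Triton buffer containing SYBR Green I, overnight at room temperature in the dark; DNA fluorescence (485/535 nm) normalised to 0.29 uM artemisinin and DMSO.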
# [3] = qHTS profiling for inhibitors of Plasmodium falciparum (DD2) proliferation (AID 743323); details: lower = more inhibition; at 28.7 µM (top of the series)
# In short: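 1536-well qHTS; infected RBCs 0.3% parasitemia/2.5% Hct final; cpd 72 h 37 C 5% CO2; lysis buffer + SYBR Green I, o/n RT dark; FI 485/535; norm. to 0.29 uM artemisinin and DMSO, plate-stack corrected.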
# [4] = qHTS profiling for inhibitors of Plasmodium falciparum (HB3) proliferation (AID 743324; active means well fitted curve in the direction sought with a large enough effect; an effect the other way counts as inactive or inconclusive;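 further: 100% = DMSO vehicle wells and 0% = artemisinin-treated control wells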); details: Plasmodium falciparum HB3 blood-stage proliferation; at 28.7 µM (top of the series)
# In short: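 P. falciparum HB3 grown in erythrocytes (0.3% parasitemia, 2.5% hematocrit final) with compound for 72 h at 37 C, 5% CO2. Parasite DNA detected by SYBR Green after saponin/triton lysis overnight; normalized to 0.29 uM artemisinin and DMSO.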
# [5] = qHTS profiling of the MIPE4 collection as inhibitors of Plasmodium falciparum (3D7) proliferation (AID 743344);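 further: scaled between DMSO vehicle wells and 0.29 µM artemisinin as full inhibition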; details: P. falciparum 3D7 in erythrocytes, SYBR Green DNA fluorescence, 72 h; at 28.5 µM (top of the series)
# In short: as §1
# [6] = qHTS profiling of the MIPE4 collection as inhibitors of Plasmodium falciparum (DD2) proliferation (Rep 2) (AID 743346); details: P. falciparum Dd2 in erythrocytes, SYBR Green DNA, 72 h; at 28.5 µM (top of the series)
# In short: as §1
# [7] = qHTS profiling of the MIPE4 collection as inhibitors of Plasmodium falciparum (HB3) proliferation (AID 743347);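 further: plate controls were DMSO vehicle wells for no effect and artemisinin wells for full effect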; details: P. falciparum HB3 in erythrocytes, SYBR Green DNA, 72 h; at 28.5 µM (top of the series)
# In short: as §1
# [8] = qHTS Assay for Identifying Gametocytocidal Compounds (AID 743244; active means well fitted curve in the direction sought with a large enough effect; an effect the other way counts as inactive or inconclusive;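 further: on the % scale 0 is the no-effect control and ±100 the full control effect; actives lower the fluorescent signal which means gametocytes are killed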); details: P. falciparum 3D7 stage III-V gametocytes, alamarBlue, 72 h; stronger effect = lower value
# In short: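 Late gametocytes (III–V), P. falciparum 3D7; 72 h drug, then 24 h alamarBlue; resazurin reduction read by fluorescence.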
# DNA polymerase kappa (Homo sapiens), sequence (Q9UBT6 whole entry, looked up): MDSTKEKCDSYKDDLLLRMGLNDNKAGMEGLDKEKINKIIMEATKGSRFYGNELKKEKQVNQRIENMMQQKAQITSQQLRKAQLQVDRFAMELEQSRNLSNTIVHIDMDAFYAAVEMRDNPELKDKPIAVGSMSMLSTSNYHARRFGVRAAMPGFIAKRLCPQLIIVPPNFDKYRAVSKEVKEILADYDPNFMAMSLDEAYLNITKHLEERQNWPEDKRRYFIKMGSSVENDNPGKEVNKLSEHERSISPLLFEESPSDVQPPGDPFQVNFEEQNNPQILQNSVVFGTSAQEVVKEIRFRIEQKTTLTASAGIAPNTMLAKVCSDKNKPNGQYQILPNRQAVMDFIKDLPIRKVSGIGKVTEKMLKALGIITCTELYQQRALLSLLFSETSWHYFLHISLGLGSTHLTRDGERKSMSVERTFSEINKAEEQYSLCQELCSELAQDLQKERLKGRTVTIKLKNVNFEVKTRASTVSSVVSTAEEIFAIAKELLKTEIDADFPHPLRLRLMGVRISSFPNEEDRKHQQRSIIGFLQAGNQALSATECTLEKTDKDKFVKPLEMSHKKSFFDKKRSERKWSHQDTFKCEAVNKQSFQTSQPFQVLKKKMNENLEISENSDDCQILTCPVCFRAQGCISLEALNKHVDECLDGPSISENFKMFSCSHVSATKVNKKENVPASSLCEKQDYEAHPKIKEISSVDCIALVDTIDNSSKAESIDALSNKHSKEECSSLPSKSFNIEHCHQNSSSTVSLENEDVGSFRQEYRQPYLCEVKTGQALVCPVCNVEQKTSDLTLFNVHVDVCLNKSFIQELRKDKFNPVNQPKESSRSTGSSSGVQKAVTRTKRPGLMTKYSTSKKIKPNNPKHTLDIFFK
smiles,measurement,setting,value
COc1ccccc1C(=O)N/C(=C/c1ccco1)C(=O)Nc1ccc(C(=O)O)cc1,Potency,[1],15 µM (active)
CC(C)(C)OC(=O)N[C@@H](Cc1ccc(O[S+](=O)([O-])c2cccc3cccnc23)cc1)C(=O)N1CCN(c2ccccc2)CC1,remaining parasite growth % (stronger effect = lower value),[2],-0.907%
same,"activity, percent of control",[3],-0.148%
same,"remaining proliferation (% of control), lower = more inhibition",[4],-0.0202%
O=C([C@@H](Cc1ccc(O[S+](=O)([O-])c2ccccn2)cc1)N[S+](=O)([O-])c1cccc2cccnc12)N1CCN(c2ccccc2)CC1,remaining parasite growth % (stronger effect = lower value),[2],-0.32%
same,"activity, percent of control",[3],1.5%
same,"remaining proliferation (% of control), lower = more inhibition",[4],0.71%
C[C@H]1Cc2c([nH]c3cc(Cl)c(F)cc23)[C@@]2(N1)C(=O)Nc1ccc(Cl)cc12,remaining parasite growth % (stronger effect = lower value),[2],-1.02%
same,"activity, percent of control",[3],-0.226%
same,"remaining proliferation (% of control), lower = more inhibition",[4],0.369%
same,"parasite growth, % of DMSO control",[5],5.02%
same,"parasite growth, % of control (lower = inhibition)",[6],33.6%
same,"growth, % of control",[7],7.99%
O=C([C@H](Cc1ccc(O[S+](=O)([O-])c2ccccn2)cc1)N[S+](=O)([O-])c1cccc2cnccc12)N1CCN(c2ccccc2)CC1,remaining parasite growth % (stronger effect = lower value),[2],-0.962%
same,"activity, percent of control",[3],2.47%
same,"remaining proliferation (% of control), lower = more inhibition",[4],0.0492%
COC(=O)[C@H](Cc1ccc(O[S+](=O)([O-])c2cccc3cnccc23)cc1)N[S+](=O)([O-])c1ccc2cnccc2c1,remaining parasite growth % (stronger effect = lower value),[2],13.9%
same,"activity, percent of control",[3],29.2%
same,"remaining proliferation (% of control), lower = more inhibition",[4],6.01%
O=C([C@H](Cc1ccc(O[S+](=O)([O-])c2cccc3cnccc23)cc1)N[S+](=O)([O-])c1cccnc1)N1CCN(c2ccccc2)CC1,remaining parasite growth % (stronger effect = lower value),[2],-1.25%
same,"activity, percent of control",[3],0.979%
same,"remaining proliferation (% of control), lower = more inhibition",[4],-0.812%
O=C([C@H](Cc1ccc(O[S+](=O)([O-])c2cccc3cccnc23)cc1)N[S+](=O)([O-])c1cccc2cnccc12)N1CCN(c2ccccc2)CC1,remaining parasite growth % (stronger effect = lower value),[2],-0.402%
same,"activity, percent of control",[3],1.4%
same,"remaining proliferation (% of control), lower = more inhibition",[4],0.212%
O=C([C@H](Cc1ccc(O[S+](=O)([O-])c2cccnc2)cc1)N[S+](=O)([O-])c1ccccn1)N1CCN(c2ccccc2)CC1,remaining parasite growth % (stronger effect = lower value),[2],6.76%
same,"activity, percent of control",[3],12.3%
same,"remaining proliferation (% of control), lower = more inhibition",[4],2.47%
C[C@@H]1Cc2c([nH]c3cc(Cl)c(F)cc23)[C@]2(N1)C(=O)Nc1ccc(Cl)cc12,remaining parasite growth % (stronger effect = lower value),[2],-0.966%
same,"activity, percent of control",[3],0.0887%
same,"remaining proliferation (% of control), lower = more inhibition",[4],-0.181%
O=C1CCC(C2=C(O)c3ccccc3C(=O)C2=O)CC1,remaining parasite growth % (stronger effect = lower value),[2],7.05%
same,"activity, percent of control",[3],6.83%
same,"remaining proliferation (% of control), lower = more inhibition",[4],5.38%
N[C@@H](Cc1ccc(OS(=O)(=O)c2ccccn2)cc1)C(=O)N1CCN(c2ccccc2)CC1,remaining parasite growth % (stronger effect = lower value),[2],98.8%
same,"activity, percent of control",[3],43.6%
same,"remaining proliferation (% of control), lower = more inhibition",[4],67%
Cc1nc2c(C#N)cccc2n1-c1ccc(C(=O)NC2CC2)s1,remaining parasite growth % (stronger effect = lower value),[2],0.492%
same,"activity, percent of control",[3],1.69%
same,"remaining proliferation (% of control), lower = more inhibition",[4],1.16%
same,"parasite growth, % of DMSO control",[5],6.59%
same,"parasite growth, % of control (lower = inhibition)",[6],10.3%
same,"growth, % of control",[7],4.26%
O=C([C@H](Cc1ccc(OS(=O)(=O)c2ccccn2)cc1)NS(=O)(=O)c1ccccn1)N1CCN(c2ccccc2)CC1,remaining parasite growth % (stronger effect = lower value),[2],49.4%
same,"activity, percent of control",[3],24.7%
same,"remaining proliferation (% of control), lower = more inhibition",[4],18.6%
CC[C@]1(O)CC2CN(CCc3c([nH]c4ccccc34)[C@@](C(=O)OC)(c3cc4c(cc3OC)N(C)[C@H]3[C@@](O)(C(N)=O)[C@H](O)[C@]5(CC)C=CCN6CC[C@]43[C@@H]65)C2)C1 (stereo partly specified),max response,[8],-7.92% (inactive)
NC[C@@H]1O[C@H](O[C@H]2[C@@H](O)[C@H](O[C@@H]3[C@@H](O)[C@H](N)C[C@H](N)[C@H]3O[C@H]3O[C@H](CN)[C@@H](O)[C@H](O)[C@H]3N)O[C@@H]2CO)[C@H](N)[C@@H](O)[C@@H]1O,max response,[8],-12% (inactive)
CO[C@@]12[C@H](COC(N)=O)C3=C(C(=O)C(C)=C(N)C3=O)N1C[C@H]1N[C@H]12,remaining parasite growth % (stronger effect = lower value),[2],-0.57%
same,"activity, percent of control",[3],0.869%
same,"remaining proliferation (% of control), lower = more inhibition",[4],-0.956%
O=C(O)C1CCN(c2ccc([N+](=O)[O-])cc2[N+](=O)[O-])CC1,Potency,[1],42.3 µM (active)
CCOc1ccc(F)cc1C1(O)C(N)=Nc2ccc(Cl)cc21 (stereo unspecified),remaining parasite growth % (stronger effect = lower value),[2],0.18%
same,"activity, percent of control",[3],0.185%
same,"remaining proliferation (% of control), lower = more inhibition",[4],1.54%
same,"parasite growth, % of DMSO control",[5],5.08%
same,"parasite growth, % of control (lower = inhibition)",[6],8.34%
same,"growth, % of control",[7],5.81%
CCCCCCCCCCCCCCCC(=O)O[C@@H]1[C@@H](O)[C@@H](O)[C@@H]([C@H](NC(=O)[C@@H]2C[C@@H](CCC)CN2C)[C@H](C)Cl)O[C@@H]1SC,max response,[8],-16.5% (inactive)
CCCCC(F)(F)[C@@]1(O)CC[C@H]2[C@@H](CC(=O)[C@@H]2CCCCCCC(=O)O)O1,max response,[8],2.98% (inactive)
O=C(O)c1ccc(NS(=O)(=O)c2ccc3c(c2)C(=O)c2cc(S(=O)(=O)Nc4ccc(C(=O)O)cc4)ccc2-3)cc1,Potency,[1],16.8 µM (active)
C=C1C(=C/C=C2\CCC[C@]3(C)[C@@H]([C@H](C)CCCC(C)C)CC[C@@H]23)C[C@@H](O)C[C@@H]1O,max response,[8],-2.16% (inactive)
CN(C)c1cc(NC(=O)CNC(C)(C)C)c(O)c2c1C[C@H]1C[C@H]3[C@H](N(C)C)C(=O)C(C(N)=O)=C(O)[C@@]3(O)C(=O)C1=C2O,max response,[8],7.63% (inactive)
O=C([C@H](Cc1ccc(O[S+](=O)([O-])c2cccc3cccnc23)cc1)N[S+](=O)([O-])c1ccccn1)N1CCN(c2ccccc2)CC1,remaining parasite growth % (stronger effect = lower value),[2],-1.21%
same,"activity, percent of control",[3],2.43%
same,"remaining proliferation (% of control), lower = more inhibition",[4],-0.011%

# From PubChem BioAssay (NCATS)
